Consider 36 compounds from PubChem BioAssay.

The test can be described thus: compound effects on lung adenocarcinoma cell viability – A549, calcein-AM fluorescence, 48 h, basal, profiling panel (AID 1162). Further: test concentration not given here. Particulars: higher = more signal.
Take `CO[C@H]1COC(=O)CC=C[C@H](C)[C@H](OC)COC(=O)[C@@H](C)NC(=O)CC=C[C@@H]1C`: the z-score was -0.42.

For `CCOC(=O)[C@H](Cc1ccccc1)NC(=O)CCC1CC(OC(=O)NCCc2ccc(F)cc2)CC2(CCCC(COC(=O)NCc3cccc(C(F)(F)F)c3)O2)O1` (stereo partly specified), the z-score was -0.754.

On to `CCOC(=O)NN=C1C[C@@H](O)[C@@H](O)[C@@H]2[C@@H]3C(=O)N(c4ccc(F)cc4F)C(=O)[C@@H]3CC[C@H]12`, for which the z-score was -0.999.

As for `C[C@]12CCC3c4ccc(OCC5CO5)cc4CCC3C1CC[C@@H]2O` (stereo partly specified), the z-score is 0.45.

As to `CCOC(=O)CCN1C(=O)[C@H]2[C@H]3[C@H](O)[C@H](O)CC(=NOCC=C(C)CCC=C(C)C)[C@@H]3CC[C@H]2C1=O`, the z-score is -0.0606.

As for `CCOC(=O)[C@H](Cc1ccccc1)NC(=O)CCC1CC(OC(=O)NCc2cccc3ccccc23)CC2(CCCC(COC(=O)NCCOc3ccccc3)O2)O1` (stereo partly specified), the z-score is 0.128.

With `CCOC(=O)[C@H](Cc1ccccc1)NC(=O)CCC1CC(OC(=O)NCc2ccc3c(c2)OCO3)CC2(CCCC(COC(=O)NCCc3ccc(Cl)cc3)O2)O1` (stereo partly specified), the z-score was 1.81.

On to `O=C(NN=C1C[C@@H](O)[C@@H](O)[C@@H]2[C@@H]3C(=O)N(Cc4ccccc4)C(=O)[C@@H]3CC[C@H]12)OCc1ccccc1`, for which the z-score was 0.614.

With `C[C@@H]1CC[C@H]2C(=O)O[C@@H](CN=[N+]=[N-])CN2[C@H]1c1ccc(Br)cc1`, the z-score was -3.8.

On to `COC(=O)CC=C[C@@H](C)[C@@H](C=NOC[C@@H](O)[C@H]1O[C@@H]2OC(C)(C)O[C@@H]2[C@H]1O)OC`, for which the z-score was 0.218.

As to `CC(CCN1CCCc2nc(C)c(C)cc21)=NO[C@H](C)c1cn([C@@H]2COC[C@H]2O)nn1`, the z-score is 0.105.

Consider `CC(C)(C)N1C(=O)[C@H]2[C@H]3[C@H](O)[C@H](O)CC(=NNC(=O)OCc4ccccc4)[C@@H]3CC[C@H]2C1=O`, for which the z-score was 0.193.

For `COc1cccc([C@H]2Oc3ccc(OC)cc3C(=NO[C@@H](C)c3cc(-c4c(C)cc(C)cc4C)no3)[C@@H]2O)c1`, the z-score is -0.744.

In the case of `O=C1C2=CC[C@H]3C(=O)N(C[C@@H]4CCCO4)C(=O)[C@H]3[C@H]2[C@H](O)[C@@H]2O[C@H]12`, the z-score is 0.144.

Consider `CCOC(=O)[C@H](Cc1ccccc1)NC(=O)CCC1CC(OC(=O)NCc2cccc3ccccc23)CC2(CCCC(COC(=O)NCCc3ccc(Cl)cc3)O2)O1` (stereo partly specified), for which the z-score was 0.893.

As to `COC(=O)[C@H](C)NC(=O)CCC1CC(OC(=O)NCc2cccc3ccccc23)CC2(CCCC(COC(=O)NCc3cccc(C(F)(F)F)c3)O2)O1` (stereo partly specified), the z-score is 0.826.

On to `COC(=O)[C@H](C)NC(=O)CCC1CC(OC(=O)NCc2cccc3ccccc23)CC2(CCCC(COC(=O)NCCOc3ccccc3)O2)O1` (stereo partly specified), for which the z-score was -0.13.

In the case of `CCOC(=O)CCN1C(=O)[C@H]2[C@H]3[C@H](O)[C@H](O)CC(=O)[C@@H]3CC[C@H]2C1=O`, the z-score is -0.856.

For `C#CCCCON=C1[C@H]2CCn3c(=O)n(Cc4cc5c(cc4Cl)OCO5)c(=O)n3[C@H]2[C@H](O)[C@@H]2O[C@H]12`, the z-score is 0.328.

With `COC(=O)[C@H](C)NC(=O)CCC1CC(OC(=O)NCCc2ccc(F)cc2)CC2(CCCC(COC(=O)NCCc3ccccc3OC)O2)O1` (stereo partly specified), the z-score is -0.0621.

For the compound `CCOC(=O)[C@H](Cc1ccccc1)NC(=O)CCC1CC(OC(=O)NCc2ccc3c(c2)OCO3)CC2(CCCC(COC(=O)NCCOc3ccccc3)O2)O1` (stereo partly specified), the z-score was -0.794.

Turning to `CCOC(=O)CCN1C(=O)[C@H]2[C@H]3[C@H](O)[C@H](O)CC(=NNC(=O)OCC)[C@H]3CC[C@H]2C1=O`, the z-score is -1.19.

Turning to `CCN1C(=O)[C@H]2[C@H]3[C@H](O)[C@H](O)CC(=NOCC[C@@H]4C=C[C@H](OC(C)=O)[C@@H](COC(C)=O)O4)[C@@H]3CC[C@H]2C1=O`, the z-score was 1.03.

Turning to `O=C1C2=CC[C@H]3C(=O)N(c4ccc(F)cc4F)C(=O)[C@H]3[C@H]2[C@H](O)[C@@H]2O[C@H]12`, the z-score is -0.463.

On to `COc1ccc(O[C@H]2C=C[C@@H](c3ccccc3)O[C@@H]2COC(=O)CCC(C)=NOC[C@@H](O)COCc2ccco2)cc1`, for which the z-score was 0.944.

With `O=C1C[C@@H](O)[C@@H](O)[C@@H]2[C@@H]3C(=O)N(C4CCCCC4)C(=O)[C@@H]3CC[C@@H]12`, the z-score is 0.112.

Take `CC(CCC(=O)OC[C@H]1O[C@H](C#Cc2ccccc2)C=C[C@@H]1Oc1ccc(C)cc1)=NOC[C@@H](C)[C@H](OCc1ccccc1)C(C)C`: the z-score is -0.284.

For the compound `CC(C)CON=C1C[C@@H](O)[C@@H](O)[C@@H]2[C@@H]3C(=O)N([C@@H](C)c4ccccc4)C(=O)[C@@H]3CC[C@@H]12`, the z-score is -0.398.

For `O=C1[C@H]2[C@H]3[C@H](O)[C@H](O)CC(=NO[C@@H]4O[C@H](CO)[C@@H](O)[C@H](O)[C@H]4O)[C@H]3CC[C@H]2C(=O)N1c1ccc(F)cc1F`, the z-score was -0.32.

`COC(=O)[C@@H]1CC[C@H](C)[C@@H](c2ccc(C)cc2)N1C(=O)c1ccc(C=NOC[C@H]2O[C@H](c3ccccc3)C=C[C@@H]2Oc2ccc(OC)cc2)cc1`: the z-score was -0.798.

In the case of `COC(=O)CC=C[C@@H](C)[C@@H](C=NOC[C@@H](O)COCc1ccco1)OC`, the z-score was 1.3.

In the case of `CC(C)(C)N1C(=O)[C@H]2[C@H]3[C@H](O)[C@H](O)CC(=NOC[C@@H](O)COCc4ccco4)[C@@H]3CC[C@H]2C1=O`, the z-score was -0.535.

In the case of `C#CCCCON=C1C[C@@H](O)[C@@H](O)[C@@H]2[C@@H]3C(=O)N(C[C@@H]4CCCO4)C(=O)[C@@H]3CC[C@H]12`, the z-score is -0.549.

On to `CCOC(=O)[C@H](CC(C)C)NC(=O)CCC1CC(OC(=O)NCCc2ccc(F)cc2)CC2(CCCC(COC(=O)NCCOC)O2)O1` (stereo partly specified), for which the z-score was 0.0721.

As to `CCOC(=O)[C@H](Cc1ccccc1)NC(=O)CCC1CC(OC(=O)NCCc2ccc(F)cc2)CC2(CCCC(COC(=O)NCCC(C)C)O2)O1` (stereo partly specified), the z-score is 1.28.

Turning to `CC(C)=CCCC(C)=CCON=C1C[C@@H](O)[C@@H](O)[C@@H]2[C@@H]3C(=O)N(C4CCCCC4)C(=O)[C@@H]3CC[C@H]12`, the z-score is -0.529.
